Laboratory results from ChEMBL document CHEMBL3988442, “University of Dundee, Small-Polar-MMV Screening Library” (2021).
The whole screen tested about 48,000 compounds, of which about 13,000 (27%) showed an effect of 50% or more. The list shows a part of the results.

system: Wolbachia pipientis; test: Anti-Wolbachia Cell-Based Screen; assay type: functional; parameters: scale not given: in the data most compounds retested in dose-response had high values; conditions: 5 µM

Row | SMILES | Percent Effect [%]
1 | CC(C)C1CN(Cc2cnc(N(C)C)nc2)CCCN1CC1CC1 (configuration not stated) | -7.489
2 | CC(C)CN1CCc2[nH]cnc2C12CCN(C(=O)c1cccnc1)CC2 | 1.531
3 | COCCNc1nnc(-c2cnc(C)cn2)s1 | 149.1
4 | CCn1cc(CNc2ccc(F)c(N3CCCS3(=O)=O)c2)cn1 | -13
5 | CN1CCc2c(NC(=O)NCc3ccccc3Cl)cccc21 | -4.639
6 | c1ccc2c(Cc3nnc([C@H]4CCN(CC5CC5)C4)o3)c[nH]c2c1 | -3.432
7 | CC(=O)N1CCCC(C(=O)N2CCN(c3cnn(C)c(=O)c3)CC2)C1 (configuration not stated) | -1.408
8 | CCn1c(N)nc2cc(C(=O)NCc3ccccc3Cl)cnc21 | -4.176
9 | CN(Cc1cccnc1)[C@@H]1CN(Cc2cnn(C)c2)[C@@H]2CCCO[C@H]12.O=C(O)C(F)(F)F.O=C(O)C(F)(F)F.O=C(O)C(F)(F)F.O=C(O)C(F)(F)F | 88.39
10 | O=C(O)c1cc(-c2cc[nH]n2)cc(S(=O)(=O)N2CCCCCC2)c1 | 5.373
11 | COc1ccc(OC)c(CCNC(=O)CCC2CCCO2)c1 (configuration not stated) | 18.05
12 | CNc1cc(C)nc(C2COCCN2Cc2csc(C)n2)n1 (configuration not stated) | 118.8
13 | CS(=O)(=O)c1ccc(CN2C[C@@H]3OCC(=O)N(CC(N)=O)[C@@H]3C2)cc1 | 4.5
14 | CC(=O)N1C[C@@H](F)[C@@H](OCc2nc3ccc(C#N)cc3[nH]2)C1 | -0.3332
15 | O=c1c2c(ncn1CCO)nc1n2CCC1 | 3.555
16 | CCc1nc(CN2CCCN(c3ncnc4sccc34)CC2)no1 | -94.29
17 | Cc1cc(C(=O)N2CCCC(c3cc(=O)nc4n3CCC4)C2)on1 (configuration not stated) | 100.5
18 | CC(C)c1cc(C(=O)N2CCc3ccccc3C2C(=O)O)nn1C (configuration not stated) | 7.9
19 | CCCn1nc(C(=O)N2CCCC2c2noc(C)n2)ccc1=O (configuration not stated) | -9.694
20 | C1CCc2nnc(CNc3nc(C4CC4)nc4c3CCNCC4)n2CC1 | 99.26
21 | O=C1N(CCc2ccccc2)CCCC12CCN(C(CO)CO)C2 (configuration not stated) | -2.358
22 | CN(C)CC(=O)N1CCOCC(Cc2ccccn2)C1 (configuration not stated) | 100.7
23 | COc1ccc(-n2ccc(C(=O)NCCN3CCC(C)CC3)n2)cc1 | 99.65
24 | N#CCC(=O)NCc1nnc2n1CCN(Cc1ccsc1)C2 | -8.086
25 | Cn1cc(CN2CCCC3(CCN(C(=O)c4cnccn4)C3)C2)cn1.O=C(O)C(F)(F)F.O=C(O)C(F)(F)F (configuration not stated) | -36.61
26 | CCNC(=O)NC[C@H]1COCc2nc3cc(OC)ccc3n21 | 0.3029

Row | SMILES | Percent Effect [%]
27 | Cn1ccc(CN2CCCN(c3nccs3)CC2)cc1=O | 11.25
28 | O=C(Cn1cccnc1=O)NCc1cccnc1OCC(F)(F)F | 2.082
29 | O=C(Cc1ccccn1)N1CCC2(CC1)[C@H](O)C[C@@H]2O | 131.3
30 | O=C1C[C@H]2CC[C@@H](CN1)N2C(=O)CCc1ccc2c(c1)OCO2 | 96.79
31 | C=C(C)COCCNC(=O)C1CCCN1C(C)=O (configuration not stated) | 4.711
32 | Cn1ccc(CS(=O)(=O)Cc2cccc(F)c2)cc1=O | 13.57
33 | Cn1ncc(N2CCC(CNC(=O)[C@@H](N)c3ccccc3)CC2)cc1=O | -13.88
34 | Cc1cccc(CN2C(=O)CCC23CCN(Cc2ccoc2)CC3)n1 | 102.5
35 | CNc1ccc(CC2CCCN(C(=O)c3cnco3)C2)nn1 (configuration not stated) | 129.2
36 | Cc1ccoc1CNCc1nnc2n1CCCC2C(F)(F)F (configuration not stated) | -14.27
37 | CCc1noc(CS(=O)(=O)C/C=C/c2ccccc2)n1 | -3.698
38 | CC(=O)N[C@H]1CCN2C(=O)[C@@H](Cc3c[nH]c4ccccc34)NC(=O)[C@H]12 | -9.075
39 | Cc1c(C(=O)NC2CCCOC2)nnn1-c1ccc(Cl)cc1F (configuration not stated) | -27.09
40 | CC(=O)N1CCCN(C(=O)c2cnn(-c3ccccc3Cl)c2)CC1 | 140
41 | CC(C)c1ncc2c(n1)CN(c1ncnc3[nH]ccc13)CC2 | 96.63
42 | NCC(=O)N1CCCCC1c1ccc(F)cc1 (configuration not stated) | -11.61
43 | COC(=O)C(C)(C)NC(=O)c1cc2sc(N(C)C)nc2s1 | -3.943
44 | CC(C)Cc1nc(CSCC(=O)N2CCC(C)CC2)no1 | 4.489
45 | COc1ccc(C2CCCN2C(=O)c2cc3c([nH]c2=O)CCC3)cc1 (configuration not stated) | -1.742
46 | Cc1nc(CCCNC(=O)C2CC(=O)N(C3CCCC3)C2)sc1C (configuration not stated) | -46.61
47 | O=C(NCCN1CCNC1=O)c1cc(-c2ccc(O)cc2)n[nH]1 | 6.287
48 | CCOCc1nc2c(c(N3CC=CC3)n1)CCN(Cc1ccco1)CC2 | -6.095
49 | O=C(CN1CCOc2ccccc2C1)N1Cc2cnn(CCO)c2C1 | 6.512
50 | NC(=O)C(NC(=O)COC1CCCC1)c1ccccc1 (configuration not stated) | -1.81
51 | CCCN(CC(=O)OC)C(=O)c1sc(C)nc1C | 1.933
52 | CC(C)C(=O)N1CCCC1c1nc(N(C)C)ncc1-c1ccc(Cl)cc1 (configuration not stated) | 126.5
